Data from the supplement of paper PMC10849652.
The full data set covers some 7,900 targets. This sample favours those with a hit. About 0.6% of all pairs of compound and target were hits.

Legend:
Experiment in all cases: log2 fold change, soluble protein after heating vs DMSO (PISA); higher = thermal stabilisation; K562 cells, 10 uM, 30 min; active = over 0.2 and 3.5 SD of the protein, either way, in both replicates (recomputed)
[1] = molecular target: ZNF217 (UniProt O75362)
Method in brief: (§1)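 Soluble protein was quantified by TMTpro 16plex LC-MS/MS after channel sums were equalised. It was obtained as the supernatant after 21,000xg for 90 min from pooled aliquots of K562 cells (2×10^6 cells/mL, 10 μM compound, 30 min) heated for 3 min across 48°C-58°C and extracted in PBS with 0.5% NP-40 at 4°C. Thermal stability values are relative to control samples and come from duplicates. They are given as log2 fold changes.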

[2] = molecular target: ZNF239 (UniProt Q16600)
Method in brief: as §1

[3] = molecular target: ZNF277 (UniProt Q9NRM2)
Method in brief: as §1

[4] = molecular target: ZNF511 isoform 1 (UniProt Q8NB15)
Method in brief: as §1

[5] = molecular target: ZNF512 (UniProt Q96ME7)
Method in brief: as §1

[6] = molecular target: ZNF579 (UniProt Q8NAF0)
Method in brief: as §1

[7] = molecular target: ZNF609 (UniProt O15014)
Method in brief: as §1

[8] = molecular target: ZNF622 (UniProt Q969S3)
Method in brief: as §1

[9] = molecular target: ZRANB2 (UniProt O95218)
Method in brief: as §1

[10] = molecular target: ZNF580 (UniProt Q9UK33)
Method in brief: as §1

Measured: log2 fold change

ZNF622, sequence (Q969S3 whole entry, looked up): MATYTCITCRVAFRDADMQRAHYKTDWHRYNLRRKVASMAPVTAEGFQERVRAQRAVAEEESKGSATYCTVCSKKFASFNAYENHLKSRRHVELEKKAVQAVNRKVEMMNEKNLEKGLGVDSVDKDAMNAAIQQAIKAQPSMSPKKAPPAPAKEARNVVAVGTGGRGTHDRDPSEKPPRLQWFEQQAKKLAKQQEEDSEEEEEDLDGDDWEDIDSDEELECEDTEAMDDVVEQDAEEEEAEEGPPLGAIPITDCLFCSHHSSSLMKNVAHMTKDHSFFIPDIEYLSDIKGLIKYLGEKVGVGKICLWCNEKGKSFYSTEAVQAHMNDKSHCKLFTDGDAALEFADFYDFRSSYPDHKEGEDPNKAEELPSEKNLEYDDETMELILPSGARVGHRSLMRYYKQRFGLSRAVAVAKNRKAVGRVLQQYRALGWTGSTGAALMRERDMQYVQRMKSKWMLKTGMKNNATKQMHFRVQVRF
ZNF277, sequence (Q9NRM2 whole entry, looked up): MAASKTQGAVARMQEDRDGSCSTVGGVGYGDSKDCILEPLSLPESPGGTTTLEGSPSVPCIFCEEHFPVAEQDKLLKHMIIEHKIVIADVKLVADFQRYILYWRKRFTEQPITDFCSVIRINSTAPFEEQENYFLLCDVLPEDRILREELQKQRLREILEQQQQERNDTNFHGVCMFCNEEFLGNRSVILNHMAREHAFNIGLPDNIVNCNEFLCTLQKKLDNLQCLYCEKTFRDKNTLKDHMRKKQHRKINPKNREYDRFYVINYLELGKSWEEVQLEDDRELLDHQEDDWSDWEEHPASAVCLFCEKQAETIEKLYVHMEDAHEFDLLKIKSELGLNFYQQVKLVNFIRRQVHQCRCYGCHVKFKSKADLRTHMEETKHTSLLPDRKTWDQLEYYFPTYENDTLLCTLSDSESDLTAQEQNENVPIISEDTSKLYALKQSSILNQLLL
ZNF609, sequence (O15014 whole entry, looked up): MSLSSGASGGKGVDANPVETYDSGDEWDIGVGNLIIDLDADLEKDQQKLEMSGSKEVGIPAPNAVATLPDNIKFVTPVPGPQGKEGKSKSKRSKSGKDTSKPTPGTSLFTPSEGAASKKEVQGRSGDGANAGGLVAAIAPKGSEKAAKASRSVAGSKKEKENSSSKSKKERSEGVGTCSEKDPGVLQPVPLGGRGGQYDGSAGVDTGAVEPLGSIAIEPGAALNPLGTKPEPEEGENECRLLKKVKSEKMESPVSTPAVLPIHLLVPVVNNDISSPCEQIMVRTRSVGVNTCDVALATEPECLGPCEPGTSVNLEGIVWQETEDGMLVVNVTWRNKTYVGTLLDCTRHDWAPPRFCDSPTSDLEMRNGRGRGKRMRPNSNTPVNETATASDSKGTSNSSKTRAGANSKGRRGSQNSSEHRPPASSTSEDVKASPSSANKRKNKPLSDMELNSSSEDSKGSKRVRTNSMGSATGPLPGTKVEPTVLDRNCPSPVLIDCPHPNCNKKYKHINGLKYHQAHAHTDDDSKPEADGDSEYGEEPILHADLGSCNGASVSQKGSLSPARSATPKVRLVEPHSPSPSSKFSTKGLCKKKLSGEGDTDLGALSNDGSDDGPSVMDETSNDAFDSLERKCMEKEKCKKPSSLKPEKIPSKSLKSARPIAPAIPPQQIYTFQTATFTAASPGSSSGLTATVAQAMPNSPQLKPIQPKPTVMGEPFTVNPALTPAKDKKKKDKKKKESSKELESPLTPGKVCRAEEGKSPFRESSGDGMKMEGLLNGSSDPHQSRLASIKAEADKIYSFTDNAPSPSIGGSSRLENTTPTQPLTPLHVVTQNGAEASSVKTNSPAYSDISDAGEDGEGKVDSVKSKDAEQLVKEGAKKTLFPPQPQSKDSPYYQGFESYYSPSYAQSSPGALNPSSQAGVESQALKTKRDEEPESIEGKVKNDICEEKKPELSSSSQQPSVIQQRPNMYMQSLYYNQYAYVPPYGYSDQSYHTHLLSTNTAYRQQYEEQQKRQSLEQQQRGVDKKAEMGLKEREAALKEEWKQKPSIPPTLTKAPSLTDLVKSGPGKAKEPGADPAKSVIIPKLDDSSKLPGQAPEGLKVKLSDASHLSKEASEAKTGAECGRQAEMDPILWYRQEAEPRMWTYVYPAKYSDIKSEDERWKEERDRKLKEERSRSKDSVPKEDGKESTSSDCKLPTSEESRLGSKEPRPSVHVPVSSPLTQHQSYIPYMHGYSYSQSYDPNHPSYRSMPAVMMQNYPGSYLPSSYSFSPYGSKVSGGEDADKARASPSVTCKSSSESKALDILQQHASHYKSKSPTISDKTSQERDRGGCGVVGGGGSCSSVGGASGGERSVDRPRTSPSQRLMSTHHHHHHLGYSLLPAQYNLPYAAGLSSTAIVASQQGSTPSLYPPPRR
ZNF580, sequence (Q9UK33 whole entry, looked up): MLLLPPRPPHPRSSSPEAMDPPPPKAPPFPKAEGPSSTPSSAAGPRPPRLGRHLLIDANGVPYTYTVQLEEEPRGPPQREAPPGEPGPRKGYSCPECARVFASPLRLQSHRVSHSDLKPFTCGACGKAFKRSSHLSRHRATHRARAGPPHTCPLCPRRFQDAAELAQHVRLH
ZRANB2, sequence (O95218 whole entry, looked up): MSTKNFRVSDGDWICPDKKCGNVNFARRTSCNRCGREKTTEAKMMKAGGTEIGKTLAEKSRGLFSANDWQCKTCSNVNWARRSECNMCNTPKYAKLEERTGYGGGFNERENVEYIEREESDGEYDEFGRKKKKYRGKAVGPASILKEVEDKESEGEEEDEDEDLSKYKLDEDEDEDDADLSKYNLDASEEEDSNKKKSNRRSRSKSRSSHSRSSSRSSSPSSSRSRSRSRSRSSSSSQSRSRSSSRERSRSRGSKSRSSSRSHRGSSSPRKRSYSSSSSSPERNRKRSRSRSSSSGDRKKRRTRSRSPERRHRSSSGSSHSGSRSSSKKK
ZNF512, sequence (Q96ME7 whole entry, looked up): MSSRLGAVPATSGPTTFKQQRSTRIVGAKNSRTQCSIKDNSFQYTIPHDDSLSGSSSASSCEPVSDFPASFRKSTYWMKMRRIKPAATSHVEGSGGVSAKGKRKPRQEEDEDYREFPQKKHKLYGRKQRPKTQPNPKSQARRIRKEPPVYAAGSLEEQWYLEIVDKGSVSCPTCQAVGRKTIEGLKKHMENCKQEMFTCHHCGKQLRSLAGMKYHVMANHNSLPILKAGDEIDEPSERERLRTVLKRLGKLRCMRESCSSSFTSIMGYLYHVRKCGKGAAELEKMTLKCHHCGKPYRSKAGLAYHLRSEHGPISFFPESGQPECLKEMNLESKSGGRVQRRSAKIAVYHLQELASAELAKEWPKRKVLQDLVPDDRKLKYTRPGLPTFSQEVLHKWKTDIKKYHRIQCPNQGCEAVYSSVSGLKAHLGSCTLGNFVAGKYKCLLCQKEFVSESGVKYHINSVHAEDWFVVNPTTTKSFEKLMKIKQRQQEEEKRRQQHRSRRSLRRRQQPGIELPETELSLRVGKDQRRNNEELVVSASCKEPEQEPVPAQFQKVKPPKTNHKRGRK
ZNF217, sequence (O75362 whole entry, looked up): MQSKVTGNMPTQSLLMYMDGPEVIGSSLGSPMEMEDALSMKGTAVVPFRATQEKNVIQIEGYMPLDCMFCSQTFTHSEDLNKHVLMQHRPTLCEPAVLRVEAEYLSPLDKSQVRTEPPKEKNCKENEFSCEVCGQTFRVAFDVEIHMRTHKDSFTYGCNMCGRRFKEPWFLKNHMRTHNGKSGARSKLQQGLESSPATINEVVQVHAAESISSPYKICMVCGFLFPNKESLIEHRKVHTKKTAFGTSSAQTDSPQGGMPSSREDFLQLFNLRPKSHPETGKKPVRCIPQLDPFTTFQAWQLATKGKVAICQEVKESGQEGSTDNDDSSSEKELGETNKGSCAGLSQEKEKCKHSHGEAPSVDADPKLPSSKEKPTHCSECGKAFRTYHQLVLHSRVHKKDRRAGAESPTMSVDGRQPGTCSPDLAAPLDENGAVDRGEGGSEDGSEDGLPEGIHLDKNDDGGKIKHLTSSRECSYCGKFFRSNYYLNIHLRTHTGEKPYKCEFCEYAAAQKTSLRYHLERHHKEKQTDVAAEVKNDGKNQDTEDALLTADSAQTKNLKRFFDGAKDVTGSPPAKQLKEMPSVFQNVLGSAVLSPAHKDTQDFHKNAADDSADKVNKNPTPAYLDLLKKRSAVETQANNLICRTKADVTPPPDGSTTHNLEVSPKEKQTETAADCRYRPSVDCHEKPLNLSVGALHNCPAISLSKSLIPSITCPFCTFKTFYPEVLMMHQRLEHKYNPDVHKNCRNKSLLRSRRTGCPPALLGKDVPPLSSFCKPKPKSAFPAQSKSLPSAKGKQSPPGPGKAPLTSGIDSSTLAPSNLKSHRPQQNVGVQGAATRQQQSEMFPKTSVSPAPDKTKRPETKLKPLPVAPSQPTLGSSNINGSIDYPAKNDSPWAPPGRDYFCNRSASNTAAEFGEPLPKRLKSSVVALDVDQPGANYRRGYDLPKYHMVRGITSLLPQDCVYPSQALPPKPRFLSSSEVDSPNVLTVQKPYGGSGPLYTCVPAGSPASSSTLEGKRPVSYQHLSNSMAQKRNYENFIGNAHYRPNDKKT
ZNF511 isoform 1, sequence (Q8NB15 whole entry, looked up, canonical isoform): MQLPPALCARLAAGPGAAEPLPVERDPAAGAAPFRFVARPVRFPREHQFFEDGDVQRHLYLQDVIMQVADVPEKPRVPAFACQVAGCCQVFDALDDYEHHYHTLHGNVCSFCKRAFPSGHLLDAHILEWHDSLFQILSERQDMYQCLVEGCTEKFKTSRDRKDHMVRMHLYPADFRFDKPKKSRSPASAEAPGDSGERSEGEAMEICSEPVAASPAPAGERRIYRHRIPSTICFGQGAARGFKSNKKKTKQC

FC(F)(F)c1ccc(/C=C/c2nc(COc3ccc(CCCCn4ccnn4)cc3)co2)cc1 [mubritinib]
inactive: [1] 0.08 | [2] -0.483 | [3] 0.192 | [4] -0.06 | [5] -0.122 | [6] 0.031 | [7] 0.019 | [8] 0.004 | [9] -0.02

Cc1ncc(-c2ccnc(Nc3ccc(S(C)(=O)=O)cc3)n2)n1C(C)C
inactive: [1] -0.046 | [2] 0.275 | [3] 0.017 | [4] 0.015 | [5] -0.072 | [6] -0.054 | [7] -0.102 | [8] 0.013 | [9] -0.027

C[C@@H](N)c1ccc(C(=O)Nc2ccnc3[nH]ccc23)cc1
inactive: [1] -0.013 | [2] 0.022 | [3] 0.315 | [4] -0.105 | [5] 0.45 | [6] 0.102 | [7] 0.033 | [8] 0 | [9] -0.043

NC(=O)c1cnc(N[C@@H]2CCCC[C@@H]2N)nc1Nc1cccc(-n2nccn2)c1
inactive: [1] -0.053 | [2] -0.092 | [3] 0.067 | [4] -0.066 | [5] -0.005 | [6] 0.067 | [7] 0.015 | [8] -0.002 | [9] 0.002

Cn1cc(-c2ccc3c(c2)CCN3C(=O)Cc2cccc(C(F)(F)F)c2)c2c(N)ncnc21
active: [5] -0.86
inactive: [1] 0.142 | [2] 0.306 | [3] -0.163 | [4] 0.01 | [6] 0.059 | [7] -0.041 | [8] 0.067 | [9] -0.013

COC(=O)[C@H](CCSC)NC(=O)c1ccc(NC[C@@H](N)CS)cc1-c1ccccc1
inactive: [1] -0.067 | [2] 0.002 | [3] -0.047 | [4] -0.201 | [6] -0.012 | [10] -0.082 | [7] 0.019 | [8] 0.005 | [9] 0.05

Cc1ccc(C(=O)N(CCCN)[C@@H](c2nc3cc(Cl)ccc3c(=O)n2Cc2ccccc2)C(C)C)cc1 [ispinesib]
inactive: [1] -0.064 | [2] -0.074 | [3] -0.27 | [4] 0.296 | [6] 0.029 | [7] 0.014 | [8] 0.062 | [9] 0.005

CN1CCc2c(c3ccccc3n2Cc2ccc(C(=O)NO)cc2)C1 [Tubastatin A]
inactive: [1] -0.086 | [2] 0.091 | [3] 0.275 | [4] -0.089 | [6] 0.095 | [10] -0.08 | [7] -0.126 | [8] 0.018 | [9] -0.032

C#Cc1cccc(Nc2ncnc3cc(OCCOC)c(OCCOC)cc23)c1 [erlotinib]
inactive: [1] 0.001 | [2] -0.098 | [3] 0.097 | [5] -0.048 | [6] -0.056 | [7] 0.03 | [8] 0.056 | [9] 0.005

CCCS(=O)(=O)Nc1ccc(F)c(C(=O)c2c[nH]c3ncc(-c4ccc(Cl)cc4)cc23)c1F [vemurafenib]
inactive: [1] 0.044 | [2] 0.004 | [3] 0.063 | [4] -0.087 | [6] -0.157 | [10] 0.042 | [7] 0.025 | [8] 0.012 | [9] -0.014

Cc1ccc(NC(=O)c2cccc(N(C)C)c2)cc1NC(=O)c1ccc(O)cc1
inactive: [1] 0.006 | [2] 0.143 | [3] -0.097 | [4] 0.012 | [6] -0.183 | [7] 0.162 | [8] -0.036 | [9] -0.012

CCn1c(C(=O)N(C2CC2)C2CC2)cc2c3c(ncn3C)c(Nc3cc(C)n(C)n3)nc21
inactive: [1] -0.034 | [2] 0.004 | [3] -0.188 | [5] 0.128 | [6] 0.002 | [7] 0.007 | [8] 0.005 | [9] 0.014

Cc1cc(Nc2cc(N3CCN(C)CC3)nc(Sc3ccc(NC(=O)C4CC4)cc3)n2)n[nH]1 [tozasertib]
inactive: [1] -0.07 | [2] -0.116 | [3] 0.202 | [4] 0.049 | [6] 0.041 | [10] -0.138 | [7] 0.078 | [8] -0.064 | [9] -0.029

CC[C@@H]1C(=O)N(C)c2cnc(Nc3ccc(C(=O)N[C@H]4CC[C@H](N5CCN(CC6CC6)CC5)CC4)cc3OC)nc2N1C(C)C [volasertib]
inactive: [1] -0.007 | [2] 0.084 | [3] -0.017 | [4] 0.007 | [6] 0.098 | [10] 0.025 | [7] -0.328 | [8] 0.138 | [9] 0.1

Oc1cc(-c2nc(-c3ccccc3)[nH]c2-c2ccncc2)ccc1Cl
inactive: [1] -0.014 | [2] 0.044 | [3] -0.004 | [4] 0.018 | [6] -0.025 | [7] 0.01 | [8] 0.016 | [9] -0.073

NC1(Cc2ccc(Cl)cc2)CCN(c2ncnc3[nH]ccc23)CC1
active: [8] -0.263
inactive: [1] 0.197 | [2] 0.117 | [3] -0.319 | [4] 0.079 | [6] -0.064 | [10] 0.183 | [7] -0.115 | [9] 0.014

CC(C)(C)Cn1c(N)nc2ccc(-c3[nH]c(C(C)(C)C)nc3-c3ccc(F)cc3)nc21 [ralimetinib]
inactive: [1] -0.012 | [2] -0.07 | [3] 0.116 | [4] 0.074 | [6] 0.032 | [7] -0.053 | [8] -0.019 | [9] -0.014

CCN(CCCOc1ccc2c(Nc3cc(CC(=O)Nc4cccc(F)c4)[nH]n3)ncnc2c1)CCOP(=O)(O)O [barasertib]
inactive: [1] 0.03 | [2] -0.034 | [3] 0.026 | [4] -0.041 | [6] 0.037 | [7] 0.039 | [8] -0.001 | [9] -0.01

Cc1ccc(NC(=O)c2ccc(CN3CC[C@H](N(C)C)C3)c(C(F)(F)F)c2)cc1Nc1nccc(-c2cncnc2)n1 [bafetinib]
inactive: [1] -0.057 | [2] -0.452 | [3] 0.246 | [4] -0.098 | [6] 0.107 | [7] -0.233 | [8] 0.021 | [9] -0.014

CN(CCOc1ccc(C[C@@H]2SC(=O)NC2=O)cc1)c1ccccn1 (racemic) [rosiglitazone]
inactive: [1] 0.047 | [2] 0.17 | [3] 0.011 | [4] 0.085 | [6] -0.021 | [7] 0.027 | [8] 0.027 | [9] -0.055

C=CC(=O)N1CCC[C@@H](n2nc(-c3ccc(Oc4ccccc4)cc3)c3c(N)ncnc32)C1 [ibrutinib]
inactive: [1] -0.028 | [2] 0.165 | [3] -0.028 | [4] 0.047 | [6] -0.024 | [7] -0.024 | [8] -0.003 | [9] 0.013

CC(C)c1cnn2c(NCc3ccccc3)cc(NCCCCCCN)nc12
inactive: [1] -0.034 | [2] 0.149 | [3] -0.3 | [5] 0.321 | [6] 0.054 | [7] -0.042 | [8] -0.011 | [9] 0.014

CC(C)C[C@@H](C=O)NC(=O)[C@H](CC(C)C)NC(=O)[C@H](CC(C)C)NC(=O)OCc1ccccc1
inactive: [1] 0.024 | [2] 0.045 | [3] 0.137 | [4] 0.195 | [6] -0.271 | [7] 0.031 | [8] -0.036 | [9] -0.027

Cn1cncc1[C@@](N)(c1ccc(Cl)cc1)c1ccc2c(c1)c(-c1cccc(Cl)c1)cc(=O)n2C [tipifarnib]
inactive: [1] -0.152 | [2] 0.178 | [3] 0.044 | [4] 0.062 | [6] 0 | [10] -0.204 | [7] 0 | [8] -0.048 | [9] -0.001

COc1cc2nc(-c3cc(F)ccc3O)nc(N[C@@H]3CNC[C@H]3C(C)(C)O)c2cc1OC
inactive: [1] -0.026 | [2] 0.024 | [3] 0.268 | [4] -0.013 | [6] 0.042 | [10] 0.093 | [7] 0.205 | [8] 0.028 | [9] -0.006

Cc1ccc2c(=O)c3ccccc3n(CCCN)c2c1C
inactive: [1] -0.142 | [2] 0.011 | [3] -0.126 | [4] 0.17 | [6] -0.168 | [10] -0.196 | [7] 0.205
active: [8] -0.285 | [9] -0.399

CNC(=O)c1ccc(Nc2ncc(C(F)(F)F)c(NCc3nccnc3N(C)S(C)(=O)=O)n2)cc1 [defactinib]
inactive: [1] -0.145 | [2] -0.014 | [3] 0.161 | [4] -0.128 | [6] 0.019 | [10] -0.099 | [7] -0.046 | [8] 0.057 | [9] -0.046
